ATG4B inhibitor = blocks human ATG4B protease cleavage of LC3 substrate. 0.51% of 340,000 active. Q9Y4P1. AID 504462. ATG4B cleavage of LC3-PLA2, NBD-HPC fluorescence, 1 h. inhibition, % at 8.33 µM; in the data active means inhibition above about 40%
Target sequence (Q9Y4P1 whole entry, looked up): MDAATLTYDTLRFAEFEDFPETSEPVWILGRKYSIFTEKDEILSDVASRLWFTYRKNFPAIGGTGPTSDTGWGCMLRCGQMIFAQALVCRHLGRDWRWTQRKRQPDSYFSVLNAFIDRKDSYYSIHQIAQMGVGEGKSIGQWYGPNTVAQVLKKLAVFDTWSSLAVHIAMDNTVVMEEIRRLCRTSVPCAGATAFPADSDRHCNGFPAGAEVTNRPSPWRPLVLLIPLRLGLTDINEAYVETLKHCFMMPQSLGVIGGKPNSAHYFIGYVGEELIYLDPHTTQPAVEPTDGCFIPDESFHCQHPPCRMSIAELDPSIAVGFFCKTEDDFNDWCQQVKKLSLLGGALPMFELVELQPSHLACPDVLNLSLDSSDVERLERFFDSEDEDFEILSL
SKN-1 inh = inhibitors of C. elegans SKN-1; inhibition, % at 21.8 µM; AID 624304; 0.49% of 360,000 active; C. elegans VP596 Pgst-4::GFP/RFP ratio, acrylamide-induced, 24 h;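 active means interference check ratio from 0.5 to 1.5 plus GFP to RFP signal ratio inhibition reaching or exceeding a fixed threshold, cut at about 30% in these data, passing the limit was not always enough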
CHRM1 antagonist = human CHRM1 antagonism. AID 588852. 1.3% of 360,000 active. inhibition, % at 3 µM. CHO-K1 hM1, Fluo-8 calcium fluorescence, ACh EC80 antagonist;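 active means percent inhibition above its own plate's cutoff, namely the mean of that plate's compound wells plus 3 SD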;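 further: peak over basal fluorescence ratio during 140 s after agonist addition; 0% = ACh EC80 plus DMSO and 100% = DMSO alone without agonist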
Myeloid diff MLP = compounds promoting myeloid differentiation; 1% of 360,000 active; ER-HoxA9 myeloid progenitors, lysozyme-GFP differentiation, flow cytometry; calls only at 10 µM; AID 624256;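 active means normalized GFP-positive differentiation at or above the plate's own cutoff, the solvent-only control mean plus 3 SD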;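 further: cells exposed to compound for four days before flow analysis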
CHRM1 PAM = positive allosteric modulators of human M1 muscarinic receptor; P11229; CHO-K1 hM1, Fluo-8 calcium fluorescence, ACh EC20; 0% = ACh EC20, 100% = maximal ACh; activation, % at 3 µM; 0.088% of 360,000 active; AID 588819; in the data active means activation above about 19%, passing the limit was not always enough
CHRM1 agonist = agonists of human M1 muscarinic receptor | 0.33% of 360,000 active | AID 588814 | P11229 | activation, % at 3 µM | CHO-K1 hM1, Fluo-8 calcium fluorescence, agonist mode; 0% DMSO, 100% acetylcholine EC100;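 active means activation above the run's mean compound activation plus 3 SD, cut at about 16% in these data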;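 further: peak over basal fluorescence ratio within a 140 s kinetic read after compound addition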
Myeloid diff CP1 = promotes myeloid progenitor differentiation. shares compounds with Myeloid diff MLP. ER-HoxA9 myeloid progenitors, GFP/Mac1 double-positive flow. calls only. 2% of 2,300 active. AID 651706;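 active means share of green or green-and-red cells above 9 and 9% in run 1 or 4 and 3% in run 2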
GFP autofluor = flagged as fluorescent in myeloid differentiation counter-screen. shares compounds with Myeloid diff MLP. ER-HoxA9 myeloid progenitors, no estrogen, GFP autofluorescence flow cytometry; vehicle wells 0%, positive control 100%. fluorescence response, % (concentration not given with the values). 7.4% of 2,300 active;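 active means over 5% cells positive for green fluorescent reporter, or over 2% positive for both it and APC stain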;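 further: range taken on the double positive population between DMSO and positive control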
* = called active by the depositor; i = inactive; . = no result shown; + = active, no number. An excerpt weighted towards active compounds, which were near 3.5% of everything screened.

SMILES | ATG4B inhibitor | SKN-1 inh | CHRM1 antagonist | Myeloid diff MLP | CHRM1 PAM | CHRM1 agonist | Myeloid diff CP1 | GFP autofluor
O=C(c1cccs1)N1CCc2ccccc21 | 11 | 7 | -8 | i | 4 | -12 | . | .
CCC(C)(CC(=O)O)CC(=O)Nc1cc(C(F)(F)F)cc(C(F)(F)F)c1 (centres undefined) | 3 | -9 | 14 | i | -2 | -3 | . | .
COc1ccc(N2CCN(CCCn3cnc4c(SC)ncnc43)CC2)cc1 | . | 20 | -19 | i | 13 | -7 | . | .
CCCN(CC(=O)Nc1ccccc1C)C(=O)c1ccc(=O)n(Cc2ccccc2)n1 | -10 | 1 | -1 | . | 0 | -3 | . | .
COc1cc(O)oc1C=Nc1ccccc1 | -14 | 4 | 4 | + | 0 | -3 | i | 0
CCN1/C(=C\C=C2\C(=O)N(C)C(=S)N2C)Sc2ccccc21 | 7 | 31 | 6 | i | 8 | 2 | i | 0
CCOC(=O)C1=C(COC(=O)/C=C/c2ccccc2Cl)NC(=O)NC1C (centres undefined) | 3 | -10 | 9 | i | -4 | 0 | . | .
O=C(Nc1ccn(CCCNCc2ccccn2)c(=O)n1)OCc1ccccc1 | -2 | -13 | -9 | i | 1 | -10 | . | .
O=C(NC1CCCC1)C1C(c2ccccc2)=Nc2ccccc2N1C(=O)c1cc(Cl)cc(Cl)c1 (centres undefined) | . | 17 | . | i | . | . | . | .
O=c1[nH]nc(N2CCOCC2)c(=O)[nH]1 | -5 | 1 | -8 | i | 6 | -1 | . | .
C#CC[N+]1(CC#Cc2ccccc2)CCOCC1 | -5 | -3 | -21 | i | 9 | -6 | i | 0
COC(=O)c1ccc(NC(=O)C(=O)N2CCN(C(=S)Nc3ccc(C)cc3)CC2)cc1 | -12 | 8 | -2 | i | 1 | -2 | i | 0
O=C(Cn1cccc1C(=O)c1ccccc1)NCCCc1ccccc1 | 18 | -11 | -19 | i | 16 | -2 | . | .
COC(=O)Nc1ccc(S(=O)(=O)N2CCCC(C(=O)NC3CCCCC3)C2)cc1 (centres undefined) | 2 | 10 | -7 | i | 11 | -2 | . | .
CC(C)N(CC#CCC(O)(c1ccccc1)c1ccccc1)C(C)C | -2 | 1 | 39* | i | -23 | -10 | i | 0
O=C1C=C(c2cccc(Br)c2)C[C@@H](c2ccc(Cl)cc2)C1 | -8 | 19 | -7 | i | 0 | -1 | . | .
CC1=CC(=O)C(C(C)C)=CC1=NC(=O)c1ccc(C)cc1 | -6 | -14 | 4 | i | 2 | -6 | . | .
Cc1cc(C)c(S(=O)(=O)N2CCN(C(=O)CC(C)n3nc(C)nc3C)CC2)c(C)c1 (centres undefined) | . | 9 | -4 | i | 6 | -4 | . | .
CCCCN(C)c1c(C)nc2ccc(C(=O)N(C)Cc3ccco3)cn12 | . | -17 | 10 | i | -7 | -6 | . | .
Cc1ccccc1C1CCCN(Cc2nc(C3CC3)no2)C1 (centres undefined) | 0 | 6 | 5 | i | -4 | -6 | . | .
COc1ccccc1Nc1c2c(nc3ccccc13)CCC2 | -2 | 2 | 5 | + | -3 | -8 | i | 1
COc1ccc(CSc2nc(CSC)cc(N3CCOCC3)n2)cc1 | -9 | 15 | 2 | + | -4 | -8 | i | 0
COC(=O)[C@]1(Sc2ccc(OC)cc2)CC(=O)N[C@@H]1c1ccccc1 | . | -7 | . | i | . | . | . | .
CC(=O)N1CCCc2cc(S(=O)(=O)N3CCCC(C(=O)N4CCN(c5ccccc5)CC4)C3)ccc21 (centres undefined) | 0 | 5 | 2 | i | -6 | 5 | . | .
Cc1cccc(NC(=S)Nc2cccc3ccccc23)c1 | -7 | 15 | 0 | i | 2 | -2 | . | .
SMILES | ATG4B inhibitor | SKN-1 inh | CHRM1 antagonist | Myeloid diff MLP | CHRM1 PAM | CHRM1 agonist | Myeloid diff CP1 | GFP autofluor
O=C(O)c1cccc(COc2ccc3c(c2)CCC3)c1 | 0 | -10 | -4 | i | 2 | 0 | . | .
O=S1(=O)CC(N2CCSCC2)CN1Cc1cn(Cc2ccccc2)nn1 (centres undefined) | . | -6 | . | i | . | . | . | .
CC(C1CC2CCC1C2)n1c(COc2ccccc2F)nnc1SCC(N)=O (centres undefined) | 24 | 4 | -7 | i | 11 | 1 | . | .
CCCC1=[N+](CC(=O)c2ccc(Br)cc2)CCn2cccc21 | 0 | 22 | 0 | i | 0 | -8 | i | 3
Cc1ccc2c(c1)C1(SC(C)C(=O)N1c1ccc(Cl)cc1)C(=O)N2 (centres undefined) | . | 5 | 25 | i | -26 | -12 | . | .
CC(N=C1NS(=O)(=O)c2ccccc21)C(=O)NCc1ccc(F)cc1 (centres undefined) | 6 | 5 | -4 | i | -2 | -3 | . | .
COc1ccc2c(c1)OC[C@H]1[C@H]2N2C(=O)c3cc(OC)ccc3NC(=O)[C@@]2(C)[C@H]1c1ccccc1 | -10 | 14 | 27* | i | -21 | -7 | i | 0
C=C(C(=O)c1ccccc1)C(C)CC(=O)c1ccccc1 (centres undefined) | 9 | -1 | 3 | i | -7 | -3 | i | 99*
CCCCCC(=O)N1C[C@@H](O)[C@H](n2cc(COC(=O)c3ccccc3)nn2)C[C@@H]1c1ccc(Cl)cc1 | . | -17 | -7 | i | 2 | -1 | . | .
O=C(NCC(=O)N1CCN(c2ccccc2O)CC1)c1ccccc1 | -9 | 9 | 1 | i | 3 | -2 | . | .
Cc1ccc(NS(=O)(=O)c2cc3c4c(cccc4c2)C(=O)NC3=O)cc1C | -10 | 23 | -9 | + | 4 | 1 | i | 2
C[C@H]1CN([C@@H](C)CO)C(=O)CCCn2nncc2CO[C@H]1CN(C)C(=O)CCC(F)(F)F | . | 12 | -14 | i | 2 | -1 | i | 0
Cc1cc2c3c(c1)C1(C(=O)N3C(C)(C)CC2C)C(C#N)=C(N)Oc2n[nH]c(C)c21 (centres undefined) | -8 | 3 | -18 | i | 8 | -5 | . | .
COc1cccc(CN2CC(C(=O)NCCN3CCOCC3)CCC2=O)c1 (centres undefined) | 28 | -1 | -12 | i | 7 | -4 | . | .
COC(=O)c1cc(NS(=O)(=O)c2ccc3c(c2)CCC(=O)N3)cc(C(=O)OC)c1 | 6 | -10 | -3 | + | 9 | 1 | i | 0
CC(=O)Nc1ccc(NS(=O)(=O)c2ccc3c(c2)oc(=O)n3C)cc1 | -4 | 17 | -13 | i | 12 | -5 | . | .
COC(=O)c1ccccc1NC(=O)C1CC=CCC1C(=O)O (centres undefined) | -17 | 14 | -5 | i | 6 | -2 | i | 0

Compound activity deposited in PubChem BioAssay by several laboratories.
